Experimental data: PubChem BioAssay (NCI)
Several values for one entry are separate records, joined by “and”; a condition that tells them apart may be missing. Identical values can stand only once. Compounds without any hit were thinned out: in the full panel of roughly 79,000, 15% have a hit. Rule as the data show it: active = growth inhibition above about 70%; inactive = the rest.

What was measured:
[1] = NCI Yeast Anticancer Drug Screen. Data for the rad50 strain (AID 155);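 also: 0% = growth of vehicle-only cultures of the same strain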; settings: S. cerevisiae rad50 strain growth inhibition; at 50.0 µM; active compounds read high
In short: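 Compounds were tested on a yeast strain with an engineered DNA damage repair alteration; the reported value is growth inhibition normalised to vehicle treatment.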

[2] = NCI Yeast Anticancer Drug Screen. Data for the mec2-1 strain (AID 157); settings: S. cerevisiae mec2-1 strain, at 50.0 µM, active compounds read high
In short: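 Using mec2-1 yeast: add compound, measure growth, express inhibition versus vehicle-treated cultures.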

[3] = NCI Yeast Anticancer Drug Screen. Data for the sgs1 mgt1 strain (AID 161);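 also: 0% = growth of cultures given vehicle only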; settings: S. cerevisiae sgs1 mgt1 strain, at 50.0 µM, active compounds read high
In short: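 Yeast cells carrying a defined DNA-repair defect were exposed to test compounds. Growth inhibition was measured relative to vehicle-treated controls.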

[4] = NCI Yeast Anticancer Drug Screen. Data for the cln2 rad14 strain (AID 165);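 also: 0% = growth equal to vehicle treated cultures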; settings: S. cerevisiae cln2 rad14 strain, at 50.0 µM, active compounds read high
In short: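 Yeast strain cln2 rad14, bearing defects in cell cycle control and DNA repair, serves as the test system; values reflect growth inhibition compared with vehicle.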

[5] = NCI Yeast Anticancer Drug Screen. Data for the bub3 strain (AID 167); settings: S. cerevisiae bub3 mutant strain, at 50.0 µM, active compounds read high
In short: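 Growth of a checkpoint-deficient yeast mutant is measured after compound exposure. Values represent inhibition relative to vehicle.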

[6] = NCI Yeast Anticancer Drug Screen. Data for the mlh1 rad18 strain (AID 175); settings: S. cerevisiae mlh1 rad18 strain growth inhibition; at 50.0 µM; active compounds read high
In short: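 Steps: expose repair-defective yeast to compound; measure growth; express inhibition against vehicle-treated controls.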

Measured: growth inhibition

CN(C)P(N)(=S)N(C)C
inactive: [1] -2.75% | [2] -9.15% | [3] -1.3% | [4] -15.8% | [5] -22.6% | [6] -7.05%

CC(=O)NC(ON1C(=O)COc2ccccc21)C(Cl)(Cl)Cl (stereo not drawn)
inactive: [1] 27.6% | [2] -16.8% | [3] -13.2% | [4] 10.2% | [5] 26.6% | [6] 7.95%

ClCCCCl
inactive: [1] 13.2% | [2] -15.8% | [3] -3.85% | [4] -7.4% | [5] 4.9% | [6] -27.6%

O=C(CC(=O)C(F)(F)F)c1ccco1
inactive: [1] 34% | [2] -25.9% | [3] -19.1% | [4] -49.8% | [5] -16.5% | [6] -8.45%

CC[N+](CC)(CC)CC
inactive: [1] -16.7% and -6.2% | [2] 2.1% and -17.7% | [3] 6.6% and -1.6% | [4] -10.4% and 2.05% | [5] 0.8% and -1.3% | [6] -15.8% and -4.9%

[CH3][Sb]([CH3])[S]C1OC(CO)C(O)C(O)C1O (stereo not drawn)
inactive: [1] -10.3% | [2] 0.9% | [3] 29.9% | [4] -15.8% | [5] 25.5% | [6] -17.8%

O=C(COc1ccc(Cl)c(Cl)c1)Nc1ccc[n+](Cc2c(Cl)cccc2S(=O)(=O)F)c1
inactive: [1] 14.8% | [2] 22.1% | [3] -17.7% | [4] 39.9% | [5] -1.5% | [6] 5.35%

O=[N+]([O-])c1ccc(C2C3C(c4ccccc4)=NCCCN32)cc1 (stereo not drawn)
inactive: [1] -0.2% | [2] 12.2% | [3] -8% | [4] -15.2% | [5] -12.2% | [6] -14.7%

N.N.N.O=N[O-].O=N[O-].O=N[O-].[Co+3]
inactive: [1] -2.05% | [2] 9.65% | [3] -6.25% | [4] 18.6% | [5] 6.5% | [6] -10.4%

Cn1c(=S)[nH]n(CCOc2ccccc2)c1=S
inactive: [1] -7.15% | [2] -5.35% | [3] -5.85% | [4] -18.4% | [5] 3.45% | [6] -6.05%

C[CH2][Sn](=[O])[c]1ccccc1
inactive: [1] -21.9% | [2] -17.6% | [3] 3.3% | [4] 10.3% | [5] -0.9% | [6] -23.4%

C=C(C)CC1(CC)C(=O)NC(=S)NC1=O
inactive: [1] -11.8% and -1.6% | [2] -21.6% and -1.3% | [3] 0.35% | [4] 6% | [5] -5.6% | [6] -13.4% and 12.1%

COC1OC2COC(c3ccccc3)OC2C2N=C(N)N([N+](=O)[O-])C12OS(C)(=O)=O (stereo not drawn)
inactive: [1] -4.8% | [2] -5.4% | [3] -12.2% | [4] -21.1% | [5] -3.6% | [6] 3.75%

CSCC(NP1(=O)SC(NN=C2CCCCC2)=NC1(C)C)C(=O)O (stereo not drawn)
inactive: [1] 12.2% | [2] 3.95% | [3] 2% | [4] -5.5% | [5] -0.15% | [6] 18.6%

CCOc1ccc([N+](=O)[O-])cc1CNCCBr
inactive: [1] 3.3% | [2] -1.3% | [3] -0.45% | [4] -22.1% | [5] -3.1% | [6] 12.2%

[C-]#[N+]C1CCCCC1.[C-]#[N+]C1CCCCC1.[Ni].[S-]c1ccccc1.[S-]c1ccccc1
inactive: [1] 37.5% | [2] 16% | [3] 40.4% | [4] 20.1% | [5] 3.5% | [6] 36.6%

O=[N+]([O-])CCCl
inactive: [1] 3.8% | [2] 2.1% | [3] -3.4% | [4] 3.9% | [5] 3.95% | [6] -3.9%

C[CH2][Sn]([c]1ccccc1)[c]1ccccc1
inactive: [1] 33.1% | [2] 39.2% | [3] 40.3% | [4] 3.65% | [5] 35.5% | [6] 47.1%

C=CCOC(N)=O
inactive: [1] 6.85% | [2] 8.3% | [3] -0.3% | [4] 20.9% | [5] 22.5% | [6] 1.65%

O=C(O)c1ccc([As](=O)(O)O)cc1[N+](=O)[O-]
inactive: [1] -3.85% | [2] -23.1% | [3] -0.65% | [4] 1.7% | [5] -3.6% | [6] 7.4%

CCCCCCNCCc1cnc[nH]1
inactive: [1] 12.8% | [2] 3.1% | [3] 15% | [4] 17.5% | [5] 2.75% | [6] -68.7%

CN1CCN(Cc2ccccc2)C(C#N)C1 (stereo not drawn)
inactive: [1] -2.6% | [2] -8.75% | [3] -0.35% | [4] -25.9% | [5] -17.4% | [6] -11.7%

Nc1ccc([As](O)O)c(C(=O)O)c1
inactive: [1] -15.1% | [2] -24.1% | [3] -27.9% | [4] -2.35% | [5] -26.3% | [6] -35.6%

C1CCN2CC3CCCN4CCCC(C2C1)C34 (stereo not drawn)
inactive: [1] 5.5% and 7.1% | [2] -21.9% and -1.05% | [3] 7.3% and -16.1% | [4] -0.35% and -0.5% | [5] -11.9% and -6.6% | [6] -96.5% and -85.2%

CC[C@]12C=CCN3CC[C@@]4(c5ccc(OC)cc5N(C)[C@H]4[C@@](O)(C(=O)OC)[C@@H]1OC(C)=O)[C@@H]32
inactive: [1] 30.7% | [2] -6.5% | [3] 18.3% | [4] 19.8% | [5] 20.9% | [6] 8.35%

CC[C@@H]1C[C@H]2CC3c4[nH]c5ccccc5c4CCN(C2)C31
inactive: [1] 45.9% | [2] 30.2% | [3] 61.3% | [4] 37% | [5] 47.2% | [6] 65.8%

CC(C)CCCC(C)CO[P+](=O)OCC(C)CCCC(C)C (stereo not drawn)
inactive: [1] 31.9% | [2] 7.4% | [3] 18.5% | [4] 20.4% | [5] 5.8% | [6] 1.25%

CC1=CC(=O)C=CC1=Nc1ccc(N(CCCl)CCCl)cc1
inactive: [1] 22.4% | [2] 11.2% | [3] 6.65% | [4] 2.95% | [5] -1.45% | [6] -5.25%

Oc1ccccc1-c1ccccc1
inactive: [1] 16.6% and 17.9% | [2] 11.1% and 14.4% | [3] 11% and 8.2% | [4] -16.1% and 0.75% | [5] -2.55% and -8.25% | [6] 21.4% and 20.1%

COC(=O)C1=C(N2CCCC2)C2c3ccccc3SC12C(=O)OC (stereo not drawn)
inactive: [1] 20.1% | [2] 10.8% | [3] -0.25% | [4] 0.7% | [5] 14.2% | [6] 9.3%

NCC1OC(OC2C(CO)OC(OC3C(O)C(N)CC(N)C3OC3OC(CN)C(O)C(O)C3N)C2O)C(N)C(O)C1O (stereo not drawn)
inactive: [1] 6.1% | [2] 2.3% | [3] 10.3% | [4] 3% | [5] 15.4% | [6] 6.8%

CC1(C(=O)O)C2[Se]c3cc[se]c3C2C1(C)C(=O)O (stereo not drawn)
inactive: [1] -2.5% | [2] 9.8% | [3] -8.15% | [4] -20.8% | [5] 1% | [6] -4.7%

CCOP(=O)(OCC)C(C#N)OC(C)(C)C (stereo not drawn)
inactive: [1] 4.4% | [2] 20.4% | [3] 12.2% | [4] -0.25% | [5] 10.3% | [6] 2.35%

CN(CC(N)=O)C(=O)N(CCCl)N=O
inactive: [1] 7.8% | [2] 1.6% | [3] -11.5% | [4] -18.7% | [5] 1.55% | [6] -41.5%

CC(=O)Oc1ccc([As](=O)(O)O)cc1
inactive: [1] 5.55% | [2] -7.75% | [3] 3.75% | [4] -11.8% | [5] 10.4% | [6] 1.05%

CCC/C=C/C=C/C(=O)OC1/C(=C/C(=O)OC)CC2CC(C(C)O)OC(=O)CC(O)CC3CC(OC(C)=O)C(C)(C)C(O)(CC4C/C(=C/C(=O)OC)CC(/C=C/C(C)(C)C1(O)O2)O4)O3 (stereo not drawn)
inactive: [1] 15.7% | [2] -5.2% | [3] -7.85% | [4] 21.3% | [5] 6.15% | [6] 23.1%

C1CC[N-]CC1.CC(=N\O)/C(C)=N/O.CC(=N\O)/C(C)=N/O.C[C-]=O.[Co+2]
inactive: [1] -3.6% | [2] 18.4% | [3] 10.3% | [4] 23.6% | [5] 19% | [6] 14.4%

CN(C)C1COC2Cc3ccccc3C1O2 (stereo not drawn)
inactive: [1] -25.6% and -13.6% | [2] -26.2% and -9.45% | [3] -3.65% and 1.7% | [4] -22.4% and 3.5% | [5] -0.15% and -8.75% | [6] -77.4% and -90.5%
